Screening results as filed in PubChem.
This is a sample that favours compounds with a hit; in the whole collection about 31% have one here.
CYP2C19 inh: blockers of cytochrome P450 2C19 activity – biochemical, luminescence, ADME assay, primary screen; P33261; CYP2C19 Supersomes, luciferin-H EGE luminescence, 30 min; inhibition, % at 5 µM; 96,000 compounds, 21% hits;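 active = CYP2C19 inhibition above a set limit at 5 µM in the primary screen, cut at about 50% in these data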;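 also: plate controls were negative control wells for no effect and 2.5 mM tranylcypromine positive control for full effect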
CYP2C19 activ: human CYP2C19 activators, primary screen, biochemical, luminescence; 96,000 tested, under 10 active; activation factor at 5 µM; Cytochrome P450 2C19 (Homo sapiens), P33261; recombinant CYP2C19, luciferin-H EGE luminescence; active compounds read high; 0 = fully inhibited enzyme, 1 = untreated enzyme;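 active = activation factor of at least 2 at 5 µM in the primary screen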;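 also: 0 = wells with 2.5 mM tranylcypromine and 1 = vehicle-only wells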
CYP2C9 activ: human CYP2C9 activators, primary screen, biochemical, luminescence; Cytochrome P450 2C9 (Homo sapiens), P11712; recombinant CYP2C9, luciferin-H conversion; active compounds read high; factor 1 = untreated enzyme, 0 = blocked; activation factor at 5 µM; 96,000 compounds, 1.4% hits;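 active = activation factor of 2 or more for CYP2C9 at a 5 µM dose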;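 also: 0 = sulfaphenazole-blocked wells and 1 = vehicle-only wells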
Target sequence (P11712 whole entry, looked up): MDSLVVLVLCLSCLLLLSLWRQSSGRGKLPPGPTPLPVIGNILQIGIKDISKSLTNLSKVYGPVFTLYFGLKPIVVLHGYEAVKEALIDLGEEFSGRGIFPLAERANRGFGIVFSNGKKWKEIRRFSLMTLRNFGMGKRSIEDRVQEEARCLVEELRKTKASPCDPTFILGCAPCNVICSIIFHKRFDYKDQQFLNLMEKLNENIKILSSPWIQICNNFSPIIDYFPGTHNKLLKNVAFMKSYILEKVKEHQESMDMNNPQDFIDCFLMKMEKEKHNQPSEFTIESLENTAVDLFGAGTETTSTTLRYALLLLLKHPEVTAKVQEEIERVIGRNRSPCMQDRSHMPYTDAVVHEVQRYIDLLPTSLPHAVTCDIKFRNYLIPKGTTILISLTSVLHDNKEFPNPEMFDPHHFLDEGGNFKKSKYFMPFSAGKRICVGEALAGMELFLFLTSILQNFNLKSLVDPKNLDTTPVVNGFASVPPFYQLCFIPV
CYP2C9 inhib: blockers of cytochrome P450 2C9 activity – biochemical, luminescence, ADME assay, primary screen | P11712 | CYP2C9 Supersomes, luciferin-H conversion | inhibition, % at 5 µM | 96,000 compounds, 20% hits;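 active = blocking of liver enzyme CYP2C9 beyond about 50% at 5 µM, limit read from the data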
An asterisk follows results filed as active.

SMILES	CYP2C19 inh	CYP2C19 activ	CYP2C9 activ	CYP2C9 inhib
O=C(CCN1C(=O)COc2ccccc21)N1CCCCC1	30	0.7	0.9	8
CC(=O)N(c1ccc(N(C(C)=O)S(=O)(=O)c2cccs2)cc1)S(=O)(=O)c1cccs1	22	0.8	0.3	73*
COc1ccc(-c2nc(CS(=O)CC(=O)NCc3ccc(Cl)cc3)c(C)o2)cc1 (stereo not given)	80*	0.2	0.2	79*
CCOC(=O)c1oc2ccc(Br)cc2c1NC(=O)CN1CCN(C)CC1	5	1	1	2
Cc1nc(SCC(=O)N2c3ccccc3Sc3ccccc32)n[nH]1	60*	0.4	0.6	36
CC1=C(C#N)C(c2cn(-c3ccccc3)nc2-c2cccs2)C(C#N)=C(C)N1	74*	0.3	0.2	75*
COc1ccc(N=C2C(=Nc3ccc(OC)cc3)N(c3ccc(OC)cc3)C(=S)N2c2ccccc2)cc1	4	1	0.2	78*
Nc1nc(NCc2ccccc2)nc(Nc2ccc(F)cc2)c1[N+](=O)[O-]	-11	1.1	1	2
O=C(NCC1CCCO1)C1CCN(C(=O)c2ccc(Br)cc2)CC1 (stereo not given)	14	0.9	1.1	-5
O=C(NCc1cccs1)C1CCC(=O)N1C1CCCCC1 (stereo not given)	12	0.9	1	-3
CCc1ccc2[nH]c(=O)c(C(c3nnnn3CC3CCCO3)N3CCCc4ccccc43)cc2c1 (stereo not given)	-10	1.1	1	-3
CCCc1cc(Nc2c(C)n(C)n(-c3ccccc3)c2=O)n2c(nc3ccccc32)c1C#N	6	0.9	0.4	62*
CC1=C(C(=O)NCc2ccc3c(c2)OCO3)C2(CCC(C)CC2)OC1=O (stereo not given)	66*	0.3	0.2	85*
CC1=C(C(=O)Nc2ccccc2)C(c2ccc(C)o2)n2ncnc2N1 (stereo not given)	-1	1	1	2
O=C(NCc1ccc2c(c1)OCO2)C1CCN(Cc2cnn(-c3ccccc3)c2-n2cccc2)CC1	33	0.7	0.5	51*
CC(=O)c1cccc(S(=O)(=O)NCC(c2ccco2)N2CCCCC2)c1 (stereo not given)	75*	0.2	0.9	9
O=C(COc1ccc(Cl)cc1)N1CCCCC1	35	0.7	1	-2
O=C1C2C(c3ccccc3)C=CC(c3ccccc3)C2C(=O)N1C1CCCCC1 (stereo not given)	-18	1.2	0.2	80*
O=C1Nc2ccccc2C(O)(C(=O)NC2CC2)N1c1ccc(Cl)c(Cl)c1 (stereo not given)	7	0.9	1	-4
CCN(CC)C(=O)CSc1nnc(-c2ccc(F)cc2)n1N	-4	1	1.1	-6
CCc1c(C)sc(NC(=O)c2cc(-c3ccc(O)cc3)on2)c1C#N	-2	1	2.1*	-106
N#Cc1nc(-c2ccco2)oc1NCc1ccc(F)cc1	31	0.7	0.2	82*
O=C(COc1ccc(Cl)cc1)NCCSCc1cccc(Cl)c1	45	0.6	0.7	28
CC(C)(C)c1cc(C(=O)O)c(CN2CCCCC2)o1	19	0.8	1	2
Cc1cccc(OCC(=O)Nc2ccc3c(c2)nc(CCN2CCN(C)CC2)n3C)c1	4	1	0.9	7
SMILES	CYP2C19 inh	CYP2C19 activ	CYP2C9 activ	CYP2C9 inhib
Nc1nc2ccccc2n1/N=C/c1ccc(Br)cc1	6	0.9	0.7	34
O=c1c2c(-c3ccccc3)csc2ncn1/N=C/c1c2ccccc2cc2ccccc12	15	0.8	0.2	85*
CC(=O)C(C(C)=O)c1c(Cl)c(O)c(O)c2c(C(=O)c3ccccc3)coc12	9	0.9	0.1	86*
Cc1onc(-c2ccccc2Cl)c1C(=O)N1CCN(C(=O)c2ccco2)CC1	12	0.9	0.8	16
O=C1Nc2cc(Cl)c(Cl)cc2N(O)N1c1ccc(Cl)c(Cl)c1	12	0.9	0.5	54*
COc1ccc(NS(=O)(=O)c2cccc(C(=O)N/N=C(\C)c3ccc(-n4ccnc4)cc3)c2)cc1	93*	0.1	0	99*
Cc1ccc(N(CC(O)CN2CCCC2)S(=O)(=O)c2ccc(C)cc2)cc1 (stereo not given)	10	0.9	1	-2
Cc1nc2c(-c3ccc(F)cc3)c(C)nn2c(C)c1CCC(=O)N1CCN(c2ccc(F)cc2)CC1	62*	0.4	0.3	67*
CC(=O)SC(C)CC(=O)NCc1ccccc1 (stereo not given)	42	0.6	0.9	10
O=C(CNS(=O)(=O)c1cccc2nsnc12)NCc1ccc(Cl)cc1	50*	0.5	0.5	52*
Cc1ccc(-c2nc3ccccc3s2)cc1NC(=S)NC(=O)c1ccccc1	26	0.7	0.8	19
Cn1c(CNc2ccccc2O)nc2ccccc21	70*	0.3	0.9	13
COc1ccc(N/N=C(\C=N\O)C(=O)c2ccc(OC)cc2)cc1	75*	0.3	0.1	88*
Cc1nn2c(-n3ccnc3)c3c(nc2c1-c1ccccc1)CCC3	96*	0	0.4	63*
O=C(C#Cc1ccccc1)c1ccc([N+](=O)[O-])cc1	9	0.9	0.9	8
Cn1nc(-c2ccc(OCC(N)=O)cc2)c2ccccc2c1=O	-11	1.1	0.4	61*
CC(C)CC(=O)NC(Nc1ccccc1F)C(Cl)(Cl)Cl (stereo not given)	52*	0.5	0.4	58*
CCOC(=O)C1=C(C)C(c2ccccc2)NC(=S)N1 (stereo not given)	63*	0.4	0.8	24
Cc1nn(Cc2ccccc2)c(N)c1-c1ccccc1	63*	0.4	0.8	21
Clc1ccc(-c2nnc3sc(Cc4cccs4)nn23)c(Cl)c1	87*	0.1	0.2	78*
O=C(CSc1nc(Nc2ccccc2)nc(N2CCOCC2)n1)Nc1ccccc1Cl	95*	0	0	97*
OCCNc1nc2ccc(Cl)cc2[nH]1	-18	1.2	1.2	-19
Cc1ccc(C(=O)Nc2cnc3ccccn3c2=O)cc1	18	0.8	0.8	22
CCCS(=O)(=O)N1CCCC(C(=O)NCCCN(C)c2ccccc2)C1 (stereo not given)	15	0.9	0.8	21
Cc1ccc(Sc2ncccc2COC(=O)Nc2ccccc2)cc1	21	0.8	0.4	55*
SMILES	CYP2C19 inh	CYP2C19 activ	CYP2C9 activ	CYP2C9 inhib
COc1cccc2cc(C(=O)N3CCc4ccccc43)c(=O)oc12	68*	0.3	0.9	14
CCc1nnc(NC(=O)c2ccc(S(=O)(=O)N3CCN(Cc4ccccc4)CC3)cc2)s1	17	0.8	0.8	24
Cc1cc2ncn(/N=C/c3cc(Br)ccc3O)c2cc1C	31	0.7	0.4	61*
CC1=CC(C)C2C(=O)N(O)C(=O)C2C1 (stereo not given)	3	1	1	5
Cc1nc(SCC(=O)c2ccc(F)cc2)n[nH]1	58*	0.4	0.3	71*
CCOCCCNS(=O)(=O)c1ccc(NC(=O)c2ccccc2)cc1	-7	1.1	1	2
